# Test results taken from PubChem BioAssay (EPA / NIEHS).
# Several values for one entry are separate records, joined by “and”; a condition that tells them apart may be missing. Identical values can stand only once. The source holds several records for some structures; these can differ, active in one and inactive in another. Activity calls are given as the source filed them. The calls were made as follows: active = hit-call score of the fitted dose curve at least 0.9, where 1 is the maximum; inactive = score below 0.9.
# Columns and labels:
# [1] = read-out: Transforming growth factor beta 1 (TGFb1), TGFB1 (gene 7040); test: BSK_KF3CT_TGFb1: BioMAP Diversity Plus: KF3CT Assay for Transforming growth factor beta 1 (TGFb1) Biomarker Activity (AID 2283072); conditions: primary human keratinocytes with fibroblasts; actives raise or lower the signal
# Summary of the method: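 Signal changes in either direction, relative to DMSO, define activity here. TGF-b1 is read by ELISA from a human keratinocyte-fibroblast co-culture 24 h post-dose.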
# [2] = read-out: C-C motif chemokine 2 (Homo sapiens) (UniProt P13500); test: BSK_KF3CT_MCP1: BioMAP Diversity Plus: KF3CT Assay for Monocyte Chemoattractant Protein 1 (MCP1/CCL2) Biomarker Activity (AID 2283073); conditions: primary human keratinocytes with fibroblasts; actives raise or lower the signal
# Summary of the method: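 ELISA readout of MCP-1 after 24 h chemical dosing of a human skin primary co-culture of keratinocytes and foreskin fibroblasts. Activity was fitted in both directions against DMSO.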
# [3] = read-out: Matrix Metallopeptidase 9 (MMP9), MMP9 (gene 4318); test: BSK_KF3CT_MMP9: BioMAP Diversity Plus: KF3CT Assay for Matrix Metallopeptidase 9 (MMP9) Biomarker Activity (AID 2283074); conditions: primary human keratinocytes with fibroblasts; actives raise or lower the signal;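 also: MMP9 protein level quantified by ELISA in the co-culture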
# Summary of the method: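 Human keratinocyte and foreskin fibroblast co-culture exposed to chemicals for 24 h; MMP9 biomarker measured by ELISA, bidirectional fitting relative to DMSO; cytotoxicity tracked by SRB total protein staining in parallel cultures.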
# [4] = read-out: urokinase plasminogen activator (uPA), PLAU (gene 5328); test: BSK_KF3CT_uPA: BioMAP Diversity Plus: KF3CT Assay for urokinase plasminogen activator (uPA) Biomarker Activity (AID 2283075); conditions: primary human keratinocytes with fibroblasts; actives raise or lower the signal
# Summary of the method: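 Primary human keratinocyte/foreskin fibroblast co-culture exposed to chemical; uPA measured by ELISA at 24 h. Bidirectional fit versus DMSO, with parallel SRB total-protein staining for cytotoxicity.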
# CD40, CD40 (gene 958) [5] = test: BSK_LPS_CD40: BioMAP Diversity Plus: LPS Assay for CD40 Biomarker Activity (AID 2283076); conditions: primary human HUVEC with PBMC; actives raise or lower the signal
# Summary of the method: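 Cells were dosed, incubated 24 h, then assayed for CD40 by ELISA. Gain or loss of signal was analysed relative to DMSO controls. The culture paired human umbilical vein endothelium with peripheral blood mononuclear cells.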
# [6] = read-out: E-selectin (Homo sapiens) (UniProt P16581); test: BSK_LPS_Eselectin: BioMAP Diversity Plus: LPS Assay for Eselectin Biomarker Activity (AID 2283077); conditions: primary human HUVEC with PBMC; actives raise or lower the signal
# Summary of the method: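 Primary human vascular co-culture (endothelium plus PBMC) was dosed with chemical, then E-selectin quantified by ELISA at 24 h. Endpoint values derive from bidirectional curve fitting relative to DMSO.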
# [7] = read-out: Interleukin-8 (IL8), CXCL8 (gene 3576); test: BSK_LPS_IL8: BioMAP Diversity Plus: LPS Assay for Interleukin-8 (IL8) Biomarker Activity (AID 2283078); conditions: primary human HUVEC with PBMC; actives raise or lower the signal
# Summary of the method: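 Readout is IL-8 by ELISA, taken 24 h after compounds were added to LPS-stimulated endothelial/PBMC co-cultures. Both increases and decreases relative to DMSO control were scored through bidirectional fitting.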
# [8] = BSK_LPS_SRB: Viability Assessment in the BioMAP Diversity Plus: LPS Assay (AID 2283079); conditions: primary human HUVEC with PBMC;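 also: total protein by sulforhodamine B absorbance as a cytotoxicity measure; measured one day after compound addition; fitted in both directions against DMSO so loss or gain of signal counts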
# Summary of the method: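 Readout is SRB absorbance at 560 nm (0.1% stain, TCA-fixed parallel cultures) as a total-protein cytotoxicity measure. Cells: primary human umbilical vein endothelium plus peripheral blood mononuclear cells, 24 h after chemical exposure; DMSO served as baseline.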
# [9] = read-out: Interleukin-1 alpha (IL1a), IL1A (gene 3552); test: BSK_LPS_IL1a: BioMAP Diversity Plus: LPS Assay for Interleukin-1 alpha (IL1a) Biomarker Activity (AID 2283080); conditions: primary human HUVEC with PBMC; actives raise or lower the signal
# Summary of the method: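 ELISA read-out of IL-1 alpha from a human primary vascular co-culture (endothelium plus PBMC) under LPS, sampled 24 hours post-dosing. Activity was fitted in both directions relative to DMSO controls.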
# [10] = read-out: Monocyte Chemoattractant Protein-1 (MCP1), CCL2 (gene 6347); test: BSK_LPS_MCP1: BioMAP Diversity Plus: LPS Assay for Monocyte Chemoattractant Protein-1 (MCP1) Biomarker Activity (AID 2283081); conditions: primary human HUVEC with PBMC; actives raise or lower the signal
# Summary of the method: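 Human endothelial–PBMC co-cultures were dosed with chemical, then LPS-driven MCP-1 levels were quantified by ELISA at 24 h. Activity in either direction was fitted versus DMSO negative control.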
# [11] = BSK_LPS_PGE2: BioMAP Diversity Plus: LPS Assay for Prostaglandin E2 (PGE2) Biomarker Activity (AID 2283082); conditions: primary human HUVEC with PBMC; actives raise or lower the signal;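 as to AC50: secreted prostaglandin E2 measured by ELISA in LPS-stimulated co-culture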
# Summary of the method: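 Endpoint derived from bidirectional curve fitting versus DMSO of ELISA-measured PGE2 in LPS-stimulated human primary vascular co-culture (HUVEC with PBMC) harvested at 24 h.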
# [12] = read-out: Macrophage colony-stimulating factor (MCSF), CSF1 (gene 1435); test: BSK_LPS_MCSF: BioMAP Diversity Plus: LPS Assay for Macrophage colony-stimulating factor (MCSF) Biomarker Activity (AID 2283083); conditions: primary human HUVEC with PBMC; actives raise or lower the signal
# Summary of the method: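 ELISA readout of M-CSF after 24 h compound exposure in a human endothelial/PBMC co-culture. Activity, in either direction, is fitted relative to DMSO vehicle.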
# [13] = read-out: Tissue Factor, F3 (gene 2152); test: BSK_LPS_TissueFactor: BioMAP Diversity Plus: LPS Assay for Tissue Factor Biomarker Activity (AID 2283084); conditions: primary human HUVEC with PBMC; actives raise or lower the signal
# Summary of the method: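 ELISA signal for cell-surface Tissue Factor (CD142) was read 24 h after compound dosing of an LPS-stimulated human endothelial–PBMC primary co-culture. Gain or loss of signal was scored relative to DMSO.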
# [14] = read-out: Tumor necrosis factor (Homo sapiens) (UniProt P01375); test: BSK_LPS_TNFa: BioMAP Diversity Plus: LPS Assay for Tumour Necrosis Factor alpha (TNFa) Biomarker Activity (AID 2283085); conditions: primary human HUVEC with PBMC; actives raise or lower the signal
# Summary of the method: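 Primary human vascular co-culture of HUVEC and PBMC; TNFa ELISA 24 h after treatment, analysed as increase or decrease relative to DMSO control.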
# [15] = read-out: Vascular cell adhesion molecule 1 (VCAM1), VCAM1 (gene 7412); test: BSK_LPS_VCAM1: BioMAP Diversity Plus: LPS Assay for Vascular cell adhesion molecule 1 (VCAM1) Biomarker Activity (AID 2283086); conditions: primary human HUVEC with PBMC; actives raise or lower the signal
# Summary of the method: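 Primary human vascular co-culture (umbilical vein endothelium plus PBMC) stimulated with LPS received chemical; 24 h later VCAM-1 was read by ELISA. Overt cytotoxicity was assessed by sulforhodamine B staining of parallel cultures at the same time point.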
# CD38, CD38 (gene 952) = test: BSK_SAg_CD38: BioMAP Diversity Plus: SAg Assay for CD38 Biomarker Activity (AID 2283087); conditions: primary human HUVEC with PBMC; actives raise or lower the signal
# Summary of the method: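 Fluorescence ELISA of cell-surface CD38 served as the read-out, with either increase or decrease fitted against DMSO controls. Cells were a human umbilical vein endothelium plus PBMC co-culture under SEB/TSST-1 stimulation, measured 24 h after dosing.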
# CD40, CD40 (gene 958) [16] = test: BSK_SAg_CD40: BioMAP Diversity Plus: SAg Assay for CD40 Biomarker Activity (AID 2283088); conditions: primary human HUVEC with PBMC; actives raise or lower the signal
# Summary of the method: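 Compounds were dosed onto a human primary endothelial–PBMC co-culture, and after 24 h CD40 was quantified by ELISA using a fluorescence signal. Activity in either direction was fitted relative to DMSO.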
# CD69, CD69 (gene 969) = test: BSK_SAg_CD69: BioMAP Diversity Plus: SAg Assay for CD69 Biomarker Activity (AID 2283089); conditions: primary human HUVEC with PBMC; actives raise or lower the signal;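 as to AC50: cell surface CD69 protein quantified by ELISA with fluorescence detection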
# Summary of the method: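 Primary human vascular co-culture (umbilical vein endothelium with peripheral blood mononuclear cells) exposed to test chemical for 24 h. CD69 levels quantified by fluorescence ELISA; DMSO served as negative control for bidirectional fitting.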
# [17] = read-out: Monocyte Chemoattractant Protein-1 (MCP1), CCL2 (gene 6347); test: BSK_SAg_MCP1: BioMAP Diversity Plus: SAg Assay for Monocyte Chemoattractant Protein-1 (MCP1) Biomarker Activity (AID 2283090); conditions: primary human HUVEC with PBMC; actives raise or lower the signal
# Summary of the method: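 MCP-1 levels in the endothelial–PBMC SAg co-culture were quantified by ELISA at 24 h post-dosing; both increases and decreases versus DMSO scored. Cytotoxicity monitored by SRB total protein in parallel cultures.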
# [18] = read-out: E-selectin (Homo sapiens) (UniProt P16581); test: BSK_SAg_Eselectin: BioMAP Diversity Plus: SAg Assay for Eselectin Biomarker Activity (AID 2283091); conditions: primary human HUVEC with PBMC; actives raise or lower the signal
# Summary of the method: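 Co-culture: HUVEC + PBMC. Dose compound; 24 h. ELISA for E-selectin. Bidirectional fit vs DMSO.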
# Tumor necrosis factor (Homo sapiens), sequence (P01375 whole entry, looked up): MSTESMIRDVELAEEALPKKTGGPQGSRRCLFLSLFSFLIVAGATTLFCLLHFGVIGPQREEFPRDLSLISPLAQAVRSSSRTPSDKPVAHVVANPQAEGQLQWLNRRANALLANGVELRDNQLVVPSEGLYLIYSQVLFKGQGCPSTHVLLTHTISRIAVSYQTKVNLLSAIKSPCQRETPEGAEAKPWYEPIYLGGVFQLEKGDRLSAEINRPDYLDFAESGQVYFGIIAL
# E-selectin (Homo sapiens), sequence (P16581 whole entry, looked up): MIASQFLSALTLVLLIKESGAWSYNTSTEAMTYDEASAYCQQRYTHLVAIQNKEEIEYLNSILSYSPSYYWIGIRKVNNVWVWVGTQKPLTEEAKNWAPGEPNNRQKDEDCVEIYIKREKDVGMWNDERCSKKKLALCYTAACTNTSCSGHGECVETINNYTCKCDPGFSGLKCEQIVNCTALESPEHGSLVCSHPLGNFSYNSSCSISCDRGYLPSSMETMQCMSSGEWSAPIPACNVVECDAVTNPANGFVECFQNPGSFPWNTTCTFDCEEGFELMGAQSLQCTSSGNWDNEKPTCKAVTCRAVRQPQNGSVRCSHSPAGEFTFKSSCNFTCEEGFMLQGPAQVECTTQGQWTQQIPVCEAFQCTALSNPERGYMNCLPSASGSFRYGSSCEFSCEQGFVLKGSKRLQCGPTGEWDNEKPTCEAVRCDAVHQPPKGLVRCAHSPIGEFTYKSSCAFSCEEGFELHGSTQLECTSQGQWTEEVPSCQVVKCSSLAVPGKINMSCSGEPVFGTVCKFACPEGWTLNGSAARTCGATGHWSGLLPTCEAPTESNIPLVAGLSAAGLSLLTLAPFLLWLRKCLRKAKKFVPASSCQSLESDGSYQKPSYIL
structure (smiles),measurement,setting,value
Cc1c([N+](=O)[O-])c(C)c([N+](=O)[O-])c(C(C)(C)C)c1[N+](=O)[O-],outcome,[1],inactive
same,AC50,[2],34 µM (active)
same,AC50,[3],31.1 µM (active)
same,outcome,[4],inactive
same,outcome,"CD40, CD40 (gene 958) [5]",inactive
same,outcome,[6],inactive
same,outcome,[7],inactive
same,outcome,[8],inactive
same,AC50,[9],11.4 µM (active)
same,outcome,[10],inactive
same,outcome,[11],inactive
same,outcome,[12],inactive
same,outcome,[13],inactive
same,AC50,[14],28 µM (active)
same,outcome,[15],inactive
same,AC50,"CD38, CD38 (gene 952)",1.63 µM (active)
same,outcome,"CD40, CD40 (gene 958) [16]",inactive
same,outcome,"CD69, CD69 (gene 969)",inactive
same,outcome,[17],inactive
same,outcome,[18],inactive
CCOP(=O)(OCC)OC(=CCl)c1ccc(Cl)cc1Cl,AC50,[1],27.1 µM (active)
same,AC50,[2],20 µM (active)
same,AC50,[3],31.9 µM (active)
same,AC50,[4],33.2 µM (active)
same,AC50,"CD40, CD40 (gene 958) [5]",20 µM (active)
same,outcome,[6],inactive
same,outcome,[7],inactive
same,outcome,[8],inactive
same,outcome,[9],inactive
same,outcome,[10],inactive
same,outcome,[11],inactive
same,AC50,[12],22.5 µM (active)
same,AC50,[13],11.9 µM (active)
same,outcome,[14],inactive
same,outcome,[15],inactive
same,outcome,"CD38, CD38 (gene 952)",inactive
same,AC50,"CD40, CD40 (gene 958) [16]",20 µM (active)
same,AC50,"CD69, CD69 (gene 969)",20 µM (active)
same,outcome,[17],inactive
same,AC50,[18],28.6 µM (active)
CC1(C)[C@H](C(=O)O[C@H](C#N)c2cccc(Oc3ccccc3)c2)[C@@H]1/C=C(\Cl)C(F)(F)F,outcome,[1],inactive
same,outcome,[2],inactive
same,AC50,[3],0.357 µM (active)
same,AC50,[4],0.12 µM (active)
same,outcome,[4],inactive
same,outcome,"CD40, CD40 (gene 958) [5]",inactive
same,outcome,[6],inactive
same,AC50,[7],0.0495 µM (active)
same,outcome,[7],inactive
same,outcome,[8],inactive
same,AC50,[9],21.3 µM (active)
same,outcome,[9],inactive
same,outcome,[10],inactive
same,AC50,[11],904 nM (active) and 862 nM (active)
same,outcome,[12],inactive
same,AC50,[14],2.79 µM (active)
same,outcome,[14],inactive
same,outcome,[15],inactive
same,AC50,"CD38, CD38 (gene 952)",5.06 µM (active)
same,outcome,"CD38, CD38 (gene 952)",inactive
same,AC50,"CD40, CD40 (gene 958) [16]",4.51 µM (active)
same,AC50,"CD69, CD69 (gene 969)",3.39 µM (active)
same,outcome,"CD69, CD69 (gene 969)",inactive
same,outcome,[17],inactive
same,outcome,[18],inactive
